# About 83,000 compounds went through this panel and 20% of them were active in at least one assay; those are over-represented in the sample as a whole.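 Interpretation: 100, growth as untreated; towards 0, rising growth inhibition; 0, no net growth; 0 to -100, cell death. Compounds scoring below 10 were considered active.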 Unmarked numbers belong to inactive results. The source made the active and inactive calls.
# Tests used:
# Test in all cases: NCI-60 one-dose screen, 48 h (100 = growth as untreated, 0 = no growth, -100 = all killed)
# Conditions in all cases: 10 µM unless noted
# HCT-15 colon = tested on: HCT-15 colon
# HT29 colon = tested on: HT29 colon
# SNB-75 CNS = tested on: SNB-75 CNS
# U251 CNS = tested on: U251 CNS
# PC-3 prostate = tested on: PC-3 prostate
# SK-MEL-5 melanoma = tested on: SK-MEL-5 melanoma
# UACC-62 melanoma = tested on: UACC-62 melanoma
# LOX IMVI melanoma = tested on: LOX IMVI melanoma
# SK-MEL-28 melanoma = tested on: SK-MEL-28 melanoma
SMILES,growth (HCT-15 colon),growth (HT29 colon),growth (SNB-75 CNS),growth (U251 CNS),growth (PC-3 prostate),growth (SK-MEL-5 melanoma),growth (UACC-62 melanoma),growth (LOX IMVI melanoma),growth (SK-MEL-28 melanoma)
CCN(CC)CC(O)c1cc(-c2ccc(Cl)cc2)nc2c(C)c(Cl)ccc12 (centres undefined),-86.9% (active),-100% (active),-39.7% (active),-93.5% (active),-68.4% (active),-96.6% (active),-92.3% (active),-94.7% (active),-85.5% (active)
COC1=CC(=O)C(OC)=C(OC)C1=O,102%,107%,90.1%,100%,98.1%,97.5%,87.5%,84.6%,98.6%
CCOC(=O)c1c2ncccc2n2c(=O)n(-c3ccc(Cl)cc3)nnc12,96.6%,108%,86.7%,95.1%,95.6%,85.8%,46.6%,41.1%,115%
Cc1cc(-c2nc3ccccc3s2)ccc1NC(=O)COc1ccc(Cl)cc1,92.7%,101%,84.4%,94.1%,83.2%,98.8%,96.1%,94.5%,114%
Nc1cccc(NC(=O)C(=O)Nc2cccc(N)c2)c1,94.5%,115%,94%,95.8%,99.8%,117%,90.6%,90%,103%
Cc1cc(=O)oc2cc(Oc3nc(-c4cccs4)cn4c(-c5cccs5)cnc34)ccc12,72.9%,46.6%,35.6%,47.5%,53%,42.5%,71.1%,38.4%,23.9%
CN1Cc2c(cc(CN3CCCCC3)n2C)C(c2ccc(Br)cc2)C1 (centres undefined),67.7%,49.6%,70.3%,86.4%,82.9%,61.2%,-16.1% (active),68.2%,54.3%
CCCCCCCCCCCCCCCC(=O)OCC1OC(n2cnc3c(=S)nc(N)[nH]c32)C(OC(=O)CCCCCCCCCCCCCCC)C1OC(=O)CCCCCCCCCCCCCCC (centres undefined),55.1%,37.7%,78.2%,83.7%,78.8%,96.7%,31.7%,21.7%,130%
COc1ccc(CCN2CCCn3c2nc2ccccc2c3=O)cc1,22.2%,11.8%,17.5%,29%,42%,15.5%,26.5%,15.1%,49.6%
CCN(CC)CCCC(C)NCCCNc1cccc2cccnc12 (centres undefined),104%,92%,89.9%,91.4%,87.3%,98.5%,90.4%,85.3%,123%
CCN1CCN(Cc2ccc(NC(=O)Nc3nc4ccc(Oc5ccnc(C(=O)NC)c5)cc4s3)cc2C(F)(F)F)CC1,-55.8% (active),1.79% (active),-87.4% (active),-60.8% (active),-63.3% (active),19.8%,-92.7% (active),-78.9% (active),-85.2% (active)
OCC1C2C=CC(C2)C1CO (centres undefined),110%,97.6%,75.8%,100%,79.5%,130%,107%,101%,107%
OC(c1cc(-c2ccccc2)nc2ccc(Cl)cc12)C1CCCCN1 (centres undefined),-12.3% (active),-3.87% (active),61.9%,21.5%,49.4%,-5.63% (active),-31.2% (active),-83.2% (active),-76.9% (active)
CN(CC(=O)N(Cc1ccc(C2CCCCC2)cc1)c1ccc(C(=O)NO)cc1)S(=O)(=O)c1c(F)c(F)c(F)c(F)c1F,-35.4% (active),0.552% (active),84.5%,48.8%,88.1%,99.6%,94.5%,-8.7% (active),86.8%
CCN(CC)Cc1cc(Nc2c3ccccc3nc3cc(Cl)ccc23)ccc1O,-28.6% (active),-38.3% (active),-100% (active),-51.6% (active),-41.5% (active),-100% (active),-97.2% (active),-86.5% (active),-79.3% (active)
COc1ccc(-c2cc(-c3cccnc3)nc3sc4c(=O)n(-c5ccc(C)cc5)nnc4c23)cc1OC,103%,105%,85.8%,104%,95.8%,97.4%,98.7%,97.2%,99.9%

# From PubChem BioAssay (NCI)
